SUMO HTRF inh = SUMOylation inhibition; P63279; HTRF SUMOylation assay, SAE1/SAE2 + UBC9, in vitro; inhibition, % at 35 µM; hit rate 0.36% among 290,000; AID 2006; in the data active means inhibition above about 50%, passing the limit was not always enough; inconclusive means no clear call, values can overlap the other calls
PfM18AAP inh = PfM18AAP enzyme inhibition. recombinant PfM18AAP, H-Glu-NHMec fluorogenic cleavage. inhibition, % at 7.35 µM. hit rate 1.2% among 290,000;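 active means inhibition above the campaign mean inhibition over all tested compounds plus 3 SD, cut at about 28% in these data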
HDAC3 inh = inhibitors of human histone deacetylase 3; O15379; recombinant HDAC3, fluorogenic peptide/trypsin coupled, fluorescence; inhibition, % at 8.3 µM; hit rate 0.15% among 320,000; AID 2718; in the data active means inhibition above about 26%, passing the limit was not always enough; inconclusive means no clear call, values can overlap the other calls
PHOSPHO1 inh = blocks human PHOSPHO1 phosphatase activity. hit rate 1.1% among 290,000. Q8TCT1. inhibition, % at 13.3 µM. recombinant PHOSPHO1, absorbance phosphatase assay; in the data active means inhibition above about 60%
p97 inhibitor = inhibitors of human p97 ATPase; P55072; recombinant p97 ATPase, Kinase-Glo ATP luminescence, 3 h; inhibition, % at 8 µM; hit rate 0.42% among 220,000; in the data active means inhibition above about 15%
G6PDH CS = L. mesenteroides G6PDH inhibition counter-screen; Purified L. mesenteroides G6PDH, diaphorase/resazurin coupled fluorescence, 45 min; inhibition, % at 5 µM; hit rate 0.12% among 200,000; in the data active means inhibition above about 50%
Numbers stand for hits; 0 = inactive; ? = inconclusive; - = no result shown. This is a sample that favours compounds with a hit; in the whole collection about 2.5% have one here.

SMILES	SUMO HTRF inh	PfM18AAP inh	HDAC3 inh	PHOSPHO1 inh	p97 inhibitor	G6PDH CS
COC(=O)C1=C(C)NC(=O)NC1c1ccc([N+](=O)[O-])o1 (configuration not stated)	0	0	0	0	0	0
COc1cc2c(cc1NC(=S)NC(=O)/C=C/c1ccc(OC)c(OC)c1)oc1ccccc12	0	0	-	0	0	0
N#C/C=C/N1CCC(Cc2ccccc2)CC1	0	0	0	0	-	-
O=C(CSc1ccc2nnc(-c3cccc(F)c3)n2n1)NCc1ccco1	0	0	0	65	0	0
CCCCN1C(=O)C2(NNc3ccccc3O2)c2ccccc21 (configuration not stated)	0	0	0	73	0	0
CCCCN(C)CCNC(=O)CN1C(=O)CSc2ccc(S(=O)(=O)N3CCCC3)cc21	-	0	0	0	-	-
COc1ccc(C(C)=O)cc1COC(=O)C1CCN(C(=O)c2ccc(Cl)cc2)CC1	-	-	0	-	-	-
CCOC(=O)N1CCC(N2C(=O)c3ccc(C(=O)Nc4cccc(OC)c4)cc3C2=O)CC1	-	0	0	0	-	-
O=C(NCc1nnnn1-c1ccc(F)c(F)c1)C(=O)c1c[nH]c2ccccc12	-	-	0	-	-	-
O=C(Nc1ccccc1O)c1ccc(NS(=O)(=O)c2cccc3cccnc23)cc1	0	0	103	0	0	0
Cc1ccc2oc(=O)c(/C=C(\O)C(C)(C)C)nc2c1	0	0	0	0	0	0
C[C@H](Nc1ncnc2sc3c(c12)CCC3)C(=O)O	0	0	0	66	0	0
Oc1c(Br)cc(Br)cc1/C=N/Nc1ccc(Cl)nn1	0	39.6	0	0	-	-
O=C(CC(c1ccccc1)c1ccccc1)Nc1ccc(C(=O)O)cc1	0	0	0	0	-	-
CN(C)c1ccc(/C=C/C(=O)c2cccnc2)cc1	0	0	0	60	0	-
C[C@H]1CN([C@@H](C)CO)C(=O)c2cccc(NC(=O)C3CC3)c2O[C@H]1CN(C)S(=O)(=O)c1ccccc1	-	-	0	-	-	-
COC(=O)c1sc2nc(N3CCCCC3)c3c(c2c1N)CCCC3	0	0	0	0	0	0
CN(CC(=O)Nc1cccc(F)c1)CC(=O)N1CCc2ccccc21	-	-	0	-	-	-
COc1ccc(S(=O)(=O)N2CCC(C(=O)NC3CCCC3)CC2)cc1C	0	0	0	0	-	-
S=P(c1ccc(N2CCOCC2)cc1N1CCOCC1)(N1CCOCC1)N1CCOCC1	0	-	-	85	-	0
O=S(=O)(c1cccs1)N1CCN(c2ccc(O)cc2)CC1	0	37	-	0	0	-
COc1ccc(-n2cccc2/C=C2\C(=N)N3N=C(c4ccco4)SC3=NC2=O)cc1	88	0	0	0	0	0
CCOC(=O)c1[nH]c2ccc(Br)cc2c1NC(=O)CCN1CCN(C(=O)OCC)CC1	0	0	0	65	0	0
Cc1nn(C(=O)Cn2ccc([N+](=O)[O-])n2)c(C)c1Cl	0	0	0	0	-	-
COc1cccc(/C=N/Nc2nc3ccccc3[nH]2)c1O	0	30	-	0	0	-
SMILES	SUMO HTRF inh	PfM18AAP inh	HDAC3 inh	PHOSPHO1 inh	p97 inhibitor	G6PDH CS
c1ccc(Cc2nn3c(C4COc5ccccc5O4)nnc3s2)cc1 (configuration not stated)	0	0	0	62.4	0	0
Cc1nc(SCC(=O)Nc2c(C)n(C)n(-c3ccccc3)c2=O)c(C#N)c(C)c1C	-	-	0	-	-	-
CN(C)c1nc(=NCc2ccco2)ss1	0	47	-	0	0	-
C=CCn1c(C(C)NC(=O)c2ccc(C)cc2)n[nH]c1=S (configuration not stated)	0	0	0	0	0	0
O=C(Cn1c(SCc2ccccc2)nc2ccccc21)N1CCOCC1	0	0	0	62	0	0
CN(C)C(=O)c1cn(-c2ccccc2)nc1-c1cc2ccccc2o1	0	0	0	0	0	0
O=C(O)CCn1c2ccccc2c2nc3ccccc3nc21	0	0	0	0	-	-
Cc1nnc(SCC(=O)Nc2sc3c(c2C#N)CCCCC3)n1N	0	0	0	61.3	0	0
O=C(N/N=C1\C(=O)c2cccc3cccc1c23)c1ccc(O)cc1	0	0	0	0	0	0
COc1cc2cc(CCCOC(=O)c3ccco3)oc(=O)c2cc1OC	-	-	0	-	-	-
c1ccc(-c2nc(Sc3ncnc4c3cnn4-c3ccccc3)n[nH]2)cc1	0	0	0	87	0	0
Cc1ccc2c(c1)C1CN(C)CCC1N2CC(=O)N(C)c1ccccc1 (configuration not stated)	0	0	0	83	0	0
Cc1cccc(-n2ncc3c2CCCC3NC(=O)C2=CC(=O)CC(C)(C)O2)c1C (configuration not stated)	0	0	0	0	-	-
Cn1c(-c2sc3cc(C(F)(F)F)cnc3c2-c2cccnc2)n[nH]c1=S	0	0	0	92.0	0	0
O=C(NCCSCc1ccco1)Nc1ccccc1	0	0	-	74	0	0
C/C(=N\Nc1nc2ccccc2[nH]1)c1ccc2c(c1)OCO2	0	0	0	0	0	0
O=C(c1c(F)cccc1F)N1CCCC(c2nc(-c3ccc(F)cc3)no2)C1 (configuration not stated)	0	0	0	62	-	-
CCn1c(COc2ccccc2C)nnc1SCC(=O)CC(=O)Nc1ccccc1OC	0	0	0	0	0	0
CC(C)Cn1c(N)c(C(=O)COC(=O)c2cc(S(=O)(=O)N3CCOCC3)ccc2Br)c(=O)n(C)c1=O	-	-	34	-	-	-
Oc1ccc(Br)cc1/C=N/n1c(COc2ccccc2)n[nH]c1=S	0	0	0	0	-	-
O=C(CSc1ncccc1-c1nc2ccccc2[nH]1)NCc1ccco1	0	0	0	61	0	0
CC(NS(=O)(=O)c1ccccc1Cl)C1CC2CCC1C2 (configuration not stated)	0	0	0	0	-	-
O=C(c1ccc(F)cc1)N1CCCC(c2nc(-c3ccncc3)no2)C1 (configuration not stated)	-	-	0	-	-	-
O=C(CSc1nnnn1-c1ccc(F)cc1)Nc1ccccc1F	0	0	0	0	-	-
CCOC(=O)[C@H]1[C@H]2COc3ccc(Br)cc3[C@@H]2N2C(=O)c3ccc(Cl)cc3NC(=O)[C@@]12C	-	-	0	-	-	-
CC(O)CNCCCOc1ccc(Cl)cc1C(C)(C)C (configuration not stated)	0	0	0	0	0	0
CC1CCN(c2ccc3nnc(CCC(=O)N4CCN(c5ccc(F)cc5)CC4)n3n2)CC1	0	0	0	0	-	-
COc1ccccc1OCC(=O)NNC(=S)NC(=O)c1ccco1	0	0	0	94.6	0	0
C=CCC[C@H](Cc1ccc(F)cc1)C(=O)OC[C@@H](Cc1c[nH]c2ccccc12)NC(=O)[C@@H](CC=C)CC(=O)N(CCO)Cc1ccccc1	-	-	40	-	-	-
CS(=O)(=O)n1nc(OC(=O)c2cccc3ccccc23)cc1N	0	0	0	0	0	0

Compound activity (PubChem)
